KLF5 inh: KLF5 expression inhibitors, primary screen, DLD-1 cells, luminescence; hit rate 0.23% among 290,000; AID 1700, 2009; DLD-1 KLF5 promoter-luciferase reporter; inhibition, % at 5 µM;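 active means inhibition above a per-plate limit of that plate's mean compound inhibition plus 3 SD, cut at about 60% in these data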;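 further: 0% = DMSO wells and 100% = LY294002 at 200 µM; higher means less KLF5 promoter-driven luciferase light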
BaF3 parental: parental Ba/F3 cell viability inhibition, counter-screen for JAK2V617F inhibitor project, murine pro-B, CellTiter-Glo luminescence. CellTiter-Glo ATP luminescence. inhibition, % at 5.6 µM. hit rate 1.1% among 220,000. AID 1486, 2009;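 active means inhibition above a per-campaign cutoff, the mean inhibition of all tested compounds plus 3 SD, cut at about 27% in these data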;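 further: 0% = DMSO wells and 100% = JAK Inhibitor I control wells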
APP 5UTR inh: inhibitors of APP translation via 5'UTR reporter, primary screen, APP 5'UTR luciferase, SH-SY5Y cells; SH-SY5Y APP 5'UTR-luciferase reporter, luminescence; inhibition, % at 2 µM; hit rate 0.82% among 190,000; AID 1285, 2008;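 active means inhibition above a set limit, derived from the sample mean plus 3 SD, cut at about 45% in these data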
IEC-6 cytotox: cytotoxicity in IEC-6 intestinal epithelial cells, primary screen, cytotoxicity control for KLF5 inhibitor project, cell-based, luminescence; IEC-6 cytotoxicity, luminescence viability; inhibition, % at 5 µM; hit rate 0.78% among 290,000;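 further: 0% = plate median of test compound wells and 100% = cytotoxic reference compound wells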
Ba/F3 V617F tox: reduced viability of JAK2V617F-dependent Ba/F3 cells, primary screen, JAK2V617F inhibitor project, cell-based, Ba/F3 EpoR-JAK2V617F, luminescence; ATP luminescence; AID 1446, 2008; hit rate 1.1% among 220,000; inhibition, % at 5.6 µM;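 active means inhibition above the campaign mean plus 3 SD over all tested compounds, cut at about 24% in these data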;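 further: cytokine-independent growth of Ba/F3 cells driven by EpoR plus mutant JAK2; 0% = DMSO-treated cells and 100% = JAK inhibitor I control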
IEC-6 tox confirm: cytotoxic compounds in IEC-6 epithelial cells, confirmation, cytotoxicity control, cell-based, luminescence; IEC-6 rat intestinal epithelial viability; inhibition, % at 5 µM; hit rate 63% among 1,900; shares compounds with IEC-6 cytotox;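 further: 0% = vehicle and 100% = reference cytotoxic drug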
* = called active by the depositor; nt = not tested or not shown. This is a sample that favours compounds with a hit; in the whole collection about 1.9% have one here. Unless noted, no stated cut-off is given here; in the data, active means inhibition above about 22%; inactive means the rest.

SMILES	KLF5 inh	BaF3 parental	APP 5UTR inh	IEC-6 cytotox	Ba/F3 V617F tox	IEC-6 tox confirm
CCOc1ccccc1NC(=O)c1nc(S(=O)(=O)Cc2cccc(C)c2)ncc1Cl	27.9	nt	nt	72.8*	nt	29.8*
COc1cc2ncnc(NCc3ccc(Cl)cc3)c2cc1OC	-4.4	8.7	-6.3	29.1*	2.1	23.3*
Nc1ccc(-c2cnc(-c3ccc(N)cc3)nc2)cc1	-59.1	11.7	-126.0	6.2	8.9	nt
COc1ccc(C(=O)CSc2n[nH]c(C)n2)cc1[N+](=O)[O-]	-30.3	6.5	2.8	-2.9	-0.9	nt
CCN(CC)c1ccc(/C=C/c2cccc[n+]2C)c(OC)c1	19.4	nt	nt	28.0*	nt	29.5*
Cc1ccc(S(=O)(=O)Nc2cccc3cccnc23)cc1	12.0	3.6	29.0	32.1*	0.3	100.2*
O=C(N/N=C/c1c[nH]c2ccccc12)c1[nH]c2ccc(Br)cc2c1-c1ccccc1	43.7	68.4*	91.9*	81.9*	76.2*	63.1*
O=C(Cn1ncc(Cl)c(Cl)c1=O)N1CCc2ccccc21	4.3	-7.2	94.8*	40.7*	5.9	20.9
Cc1sc2nc3c4ccccc4c(NCc4ccco4)nn3c(=O)c2c1C	26.2	4.0	-135.9	-7.4	4.0	nt
OC1(c2cccs2)CN(c2ccccc2)C2=[N+]1CCCC2 (stereo not given)	-27.8	8.0	-8.2	-1.3	0.1	nt
COc1cc2ncnc(NCc3ccc(F)cc3)c2cc1OC	6.4	nt	nt	25.4*	nt	32.0*
O=C(Nc1cccc(NC(=O)c2ccc([N+](=O)[O-])o2)c1)c1ccco1	-9.5	nt	nt	99.4*	nt	35.5*
COc1ccc(-c2nn(-c3ccccc3)cc2/C=N/n2cnnc2)cc1OC	4.0	2.6	-1.4	-0.2	-2.1	nt
COc1ccc(-c2n[nH]c3c2CN(C(=O)c2ccc(OC)c(OC)c2)CC3)cc1	28.6	nt	nt	40.1*	nt	21.7
O=C(Nc1ccc(NC(=O)c2ccc([N+](=O)[O-])o2)cc1Cl)c1ccco1	-15.2	nt	nt	100.7*	nt	27.4*
O=C(/C(=N/N=C/c1ccc(O)c(O)c1O)c1ccccc1)c1ccccc1	-12.1	5.8	20.5	-0.9	-0.5	nt
CCC(C)n1c(SCC(=O)NC(=O)c2cccn2C)nc2ccccc2c1=O (stereo not given)	20.8	3.4	-13.7	33.0*	4.2	28.7*
COc1ccc(NC(=O)C(Cl)=C(Cl)Cl)cn1	3.7	-3.3	29.6	12.5	0.6	nt
c1ccc(-c2ccc(C3=Nn4c(nnc4-c4cccs4)SC3)cc2)cc1	10.5	2.3	nt	7.6	-0.7	nt
Cc1cccc(NS(=O)(=O)c2ccccc2)n1	-2.8	4.5	-0.9	3.8	-0.8	nt
COc1ccc(OC)c(NC(=O)c2nnn(CCc3ccccc3)c2N)c1	-30.1	-0.8	-31.2	-2.4	-3.7	nt
COc1cc(NS(=O)(=O)c2ccc(C)cc2)c2ncccc2c1	-15.4	6.6	21.6	79.3*	0.6	74.3*
Cc1ccc(O)c(C(=O)c2cnc3c(c2)CN(C)C(=O)N3)c1	23.0	2.1	-3.9	2.7	-4.0	nt
CCOc1cccc(-c2nnc3n2N=C(c2cc(OC)ccc2OC)CS3)c1	37.5	80.9*	88.4*	58.3*	79.7*	51.6*
COc1ccc(NC(=O)COc2ccccc2C(=O)NCC(c2ccccc2)N(C)C)cc1Cl (stereo not given)	-3.0	nt	nt	2.9	nt	nt
SMILES	KLF5 inh	BaF3 parental	APP 5UTR inh	IEC-6 cytotox	Ba/F3 V617F tox	IEC-6 tox confirm
COc1ccccc1NC(=O)CSc1nnc(C2CCCCC2)n1C	10.6	3.4	-1.3	10.0	2.1	nt
COc1ccc(NC(=O)Cc2ccc(-c3ccccc3)cc2)cn1	-14.3	14.4	17.9	40.1*	3.6	21.8
Cc1ccc(C)c(OCC(=O)Nc2ccccc2C(=O)N2CCOCC2)c1	-13.4	nt	nt	3.7	nt	nt
CCc1nnc(NC(=O)c2nc(S(=O)(=O)Cc3ccc(C)cc3)ncc2Cl)s1	4.1	nt	nt	49.7*	nt	17.6
O=c1c2ccccc2nc(SCCN2CCCCC2)n1CCc1ccccc1	-11.1	11.7	12.1	22.4*	7.9	9.3
CC[n+]1c(/C=C/c2ccc(N(C)C)cc2)ccc2ccccc21	25.6	95.2*	-2.0	47.8*	101.2*	76.0*
Cc1ccc(N2CC(C(=O)Nc3ccc(N4CCOCC4)cc3)CC2=O)cc1C (stereo not given)	14.0	nt	nt	0.1	nt	nt
CC(OC(=O)c1ccccc1CCc1ccccc1)C(N)=O (stereo not given)	0.1	nt	nt	7.5	nt	nt
CC(=O)c1c(C)oc2ccc(N(C(C)=O)S(=O)(=O)c3ccc(F)cc3C)cc12	-10.1	nt	nt	3.4	nt	nt
O=C(c1ccc2c(c1)N(Cc1ccccc1)C(=O)CS2)N1CCOCC1	-9.5	-1.2	-7.8	-3.9	-4.4	nt
COc1cccc2c1OCC(C(=O)O)C2 (stereo not given)	-15.0	8.3	0.9	-5.1	-0.5	nt
Cc1ccn2c(C(=O)CSc3ccccc3Cl)c(C)nc2c1	2.2	0.3	-5.4	40.5*	-3.9	37.9*
CCS(=O)(=O)c1ncc(Cl)c(C(=O)Nc2ccc(C)cc2)n1	19.7	nt	nt	74.9*	nt	41.7*
CCc1nnc(NC(=O)c2nc(S(=O)(=O)Cc3cccc(C)c3)ncc2Cl)s1	14.7	nt	nt	40.7*	nt	5.8
Cc1cccc(CS(=O)(=O)Cc2ccc(C(=O)NC(C)c3ccccc3)o2)c1 (stereo not given)	-0.3	nt	nt	-6.5	nt	nt
CCOC(=O)C1CCN(C(=O)c2cc(COc3ccc(F)cc3F)on2)CC1	-108.9	nt	nt	3.0	nt	nt
c1ccc(CNc2ncnc3c2cnn3Cc2ccccc2)cc1	1.0	33.2*	2.4	27.4*	27.0*	35.0*
CN(C)CCCN(C(=O)c1ccco1)c1nc2cc3c(cc2s1)OCO3	-21.9	nt	nt	44.9*	nt	21.0
O=C(c1c(Cl)nc2sccn12)N1CCN(c2cccc(Cl)c2)CC1	53.2	75.9*	94.1*	63.2*	78.3*	43.7*
O=C1c2cccc3c([N+](=O)[O-])ccc(c23)C(=O)N1O	-22.1	nt	nt	85.4*	nt	11.4
COc1cc(OC)cc(C(=O)NCC(=O)OCC(=O)/C=C2/N(C)c3ccccc3C2(C)C)c1	-10.1	4.3	12.0	-2.1	-1.2	nt
O=C(CSc1nc2ncc(Cl)cc2[nH]1)NCC(=O)Nc1ccc(F)c(F)c1F	4.3	0.6	nt	-2.6	0.0	nt
CN(C)CCCN(C(=O)COc1ccccc1)c1nc2ccc(F)cc2s1	-29.9	8.4	7.7	0.9	1.5	nt
CCc1nn(CC(=O)NCCN2CCN(C)CC2)c(=O)c2cc3c(OC)cccc3n12	-16.2	nt	nt	6.3	nt	nt
Cc1ccc2nc(SCC(=O)Nc3cc(C(F)(F)F)ccc3N3CCOCC3)[nH]c2c1	54.8	74.7*	94.4*	82.3*	78.5*	59.8*
COc1ccc(-c2cc(C)no2)cc1S(=O)(=O)N(C)c1ccc(C)cc1	22.7	nt	nt	28.3*	nt	24.6*
O=C(Nc1ccccc1-c1ccccc1)c1ccc(NC(=O)c2ccco2)cc1	-14.3	2.1	4.7	3.1	-1.2	nt
